The supplement of paper PMC9694430

Tests used:
Experiment in all cases: thermal shift delta Tm vs DMSO control; higher = stronger stabilization (binding)
Settings in all cases: 12.5 µM; protein concentration 2 µM
[1] = test system: LOC_OS01G01410-cb001
How it was run: (§1)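 Rice kinase domain constructs were expressed in E. coli, purified, and tested by differential scanning fluorimetry with compound added in DMSO. Each well of a 96-well plate held 19.5 μl of 2 μM kinase in 100 mM potassium phosphate pH 7.5, 150 mM NaCl, 10% glycerol and 5 × SYPRO Orange, and fluorescence was read from 25°C to 95°C at 0.05°C/s. The melting temperature shift is the mean of triplicates, taken against protein with DMSO alone after Boltzmann fitting.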

[2] = test system: LOC_OS01G02750-cb003
How it was run: as §1

[3] = test system: LOC_OS01G10900-cb004
How it was run: as §1

[4] = test system: LOC_OS01G13800-cb001
How it was run: as §1

[5] = test system: LOC_OS01G14860-cb001
How it was run: as §1

[6] = test system: LOC_OS01G21960-cb002
How it was run: as §1

[7] = test system: LOC_OS01G39600-cb002
How it was run: as §1

[8] = test system: LOC_OS01G48390-cb002
How it was run: as §1

[9] = test system: LOC_OS01G51400-cb002
How it was run: as §1

[10] = test system: T1, LOC_OS01G52050-cb004
T1 sequence (whole entry): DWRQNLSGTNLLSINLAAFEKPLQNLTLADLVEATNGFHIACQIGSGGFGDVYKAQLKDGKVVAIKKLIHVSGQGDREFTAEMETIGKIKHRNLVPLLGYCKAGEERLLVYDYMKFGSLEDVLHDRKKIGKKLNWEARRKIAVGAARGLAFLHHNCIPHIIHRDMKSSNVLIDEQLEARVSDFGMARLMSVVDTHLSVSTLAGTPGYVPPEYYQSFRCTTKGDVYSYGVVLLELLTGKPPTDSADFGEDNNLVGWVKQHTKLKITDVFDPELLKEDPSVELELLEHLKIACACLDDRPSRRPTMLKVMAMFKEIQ
How it was run: as §1

Row | SMILES | thermal shift delta Tm [1] [°C] | thermal shift delta Tm [2] [°C] | thermal shift delta Tm [3] [°C] | thermal shift delta Tm [4] [°C] | thermal shift delta Tm [5] [°C] | thermal shift delta Tm [6] [°C] | thermal shift delta Tm [7] [°C] | thermal shift delta Tm [8] [°C] | thermal shift delta Tm [9] [°C] | thermal shift delta Tm [10] [°C]
1 | Cc1c(C(=O)N2CCOc3ccc(-c4ccc(N)nc4)cc3C2)ccc(S(C)(=O)=O)c1F | 0.69 | 0.8 | 0.01 | 0.06 | 0.22 | 0.19 | -0.01 | 0.13 | 0.26 | 0.52
2 | C[S+]([O-])c1ccc(-c2nc(-c3ccc(F)cc3)c(-c3ccncc3)[nH]2)cc1 (stereo not given) | 1.61 | -0.29 | 0.57 | 0.79 | 2.49 | 1.22 | 0.18 | 0.4 | -0.08 | 0.5
3 | Cc1cc2c(F)c(Oc3ncnn4cc(OC[C@@H](C)OC(=O)[C@H](C)N)c(C)c34)ccc2[nH]1 | 1.74 | 0.78 | 0.61 | 0.4 | 0.52 | 0.54 | 0.75 | 0.96 | -0.47 | -0.05
4 | COc1cc2nccc(Oc3ccc(NC(=O)Nc4cc(C)on4)c(Cl)c3)c2cc1OC [Tivozanib (AV-951)] | 1.87 | 1.12 | 1.76 | 0.05 | 0.65 | 0.54 | -0.67 | 1.22 | -0.16 | 6.73
5 | Cn1cc(-c2ccc3nnc(C(F)(F)c4ccc5ncccc5c4)n3n2)cn1 | 1.27 | -0.24 | 5.11 | 0.46 | 0.28 | 1.41 | 1.09 | 0.82 | 0.35 | 1.02
6 | CC(C)n1nc(-c2cc3cc(O)ccc3[nH]2)c2c(N)ncnc21 [Torkinib (PP242)] | 0.97 | 0.22 | 0.64 | 0.08 | 0.52 | 0.37 | -0.17 | 0.78 | 0.2 | 0.85
7 | CN1CCN(c2ccc(-c3ccncc3-c3cc(F)c(O)c(F)c3)cc2)CC1 | 0.42 | 0.81 | -0.45 | 0.02 | 0.46 | 0.1 | -0.43 | -0.15 | 0.11 | 0.14
8 | Oc1c(F)cc(-c2cnccc2-c2ccc(N3CCOCC3)cc2)cc1F | 0.86 | 0.33 | 0.19 | 0.41 | 0.2 | 0.65 | -0.24 | 0 | 0.36 | -0.22
9 | COc1cc2ncnc(Nc3ccc(F)c(Cl)c3)c2cc1OCCCN1CCOCC1 [Gefitinib (ZD1839)] | 1.27 | 0.13 | 3.7 | 0.4 | 0.18 | -0.07 | 1.46 | 2.87 | 0.02 | 0.77
10 | O=C1NC(=O)/C(=C/c2cccc(C(F)(F)F)c2)S1 | -0.06 | 0.14 | 0.2 | 0.24 | 0.12 | 0.28 | -0.09 | 0.08 | 0.11 | 0.12
11 | O=C(NC[C@H](O)CO)c1ccncc1Nc1ccc(I)cc1F | 0.13 | 0.07 | 1.79 | 0.34 | 0.16 | 0.66 | -0.15 | 0.13 | -0.03 | 0.02
12 | C[C@@H]1COCCN1c1cc(=O)n2c(n1)N(Cc1cncc(Cl)c1)[C@H](C(F)(F)F)CC2 | 0.21 | 1.55 | 0.48 | 1.15 | 0.32 | 0.45 | 0.34 | 0.95 | 0.31 | 0.49
13 | Nc1cccc(S(=O)(=O)N2CCCN(S(=O)(=O)c3ccc4c(c3)OCCO4)CC2)c1 | 0.49 | 1.98 | 0.15 | 0.22 | 0.23 | 0.8 | -0.77 | 3.24 | 0.46 | 0.19
14 | COc1cc2ncnc(Oc3cccc(NC(=O)Nc4cc(C(C)(C)C(F)(F)F)on4)c3)c2cc1OC | 0.82 | 1.07 | 0.12 | 0.13 | 0.91 | 0.64 | 0.02 | 0.73 | 0.35 | 0.75
15 | O=c1c(O)c(-c2cc(O)c(O)c(O)c2)oc2cc(O)cc(O)c12 [Myricetin] | 2.93 | 26.2 | 1.94 | 1.96 | 5.72 | 5.56 | 4.45 | 2.72 | 2.08 | 5.01
16 | NC[C@@](O)(c1ccc(Cl)cc1)c1ccc(-c2cn[nH]c2)cc1 | 0.04 | 1.13 | 0.24 | 0.5 | 0.53 | 1.22 | -0.16 | 1.06 | 0.36 | 0.51
17 | CC(C)Nc1cc(-c2c[nH]c(C(=O)N[C@H](CO)c3cccc(Cl)c3)c2)c(Cl)cn1 | 6.3 | 1.26 | 0.37 | 0.75 | 5.82 | 1.37 | 1.63 | 1.24 | 0.12 | 2.18
18 | COc1cc2ncnc(Sc3nnc(C)s3)c2cc1OC | 1.2 | 0.37 | 0.57 | -0.34 | 0.11 | 0.06 | -0.24 | 2.02 | 0.02 | 0.91
19 | CCCCCCCCCC(=O)CC(O)S(=O)(=O)O (stereo not given) [Sodium Houttuyfonate] | 0.56 | -0.18 | 3.08 | 0.69 | 0.44 | 0.8 | -0.35 | 0.2 | 0.12 | 0.07
20 | NC(=O)c1ccc(N(C(N)=O)c2c(F)cccc2F)nc1-c1ccc(F)cc1F | 0.34 | 0.53 | 0.19 | -0.47 | -0.12 | 0.57 | -1.78 | 0.07 | 0.14 | -0.21

Row | SMILES | thermal shift delta Tm [1] [°C] | thermal shift delta Tm [2] [°C] | thermal shift delta Tm [3] [°C] | thermal shift delta Tm [4] [°C] | thermal shift delta Tm [5] [°C] | thermal shift delta Tm [6] [°C] | thermal shift delta Tm [7] [°C] | thermal shift delta Tm [8] [°C] | thermal shift delta Tm [9] [°C] | thermal shift delta Tm [10] [°C]
21 | Fc1ccc2[nH]ccc2c1-c1nc(N2CCOCC2)c2sc(CN3CCN(CC4CC4)CC3)cc2n1 | 0.26 | 0.77 | 2.96 | -0.36 | 0.37 | -0.01 | -0.27 | 0.62 | -0.02 | 0.03
22 | CCN1C(=O)CNc2ncc(-c3ccc(-c4nc[nH]n4)nc3C)nc21 | 0.49 | -0.88 | 1.31 | 0.86 | 1.11 | 0.62 | -1.87 | 0.34 | -0.29 | -1.26
23 | CCc1cnn2c(NCc3ccc[n+]([O-])c3)cc(N3CCCC[C@H]3CCO)nc12 | 0.61 | 2.64 | 0.06 | 0.02 | 3.51 | 0.49 | -0.18 | 0.7 | 0.2 | 0.32
24 | CCOc1cc2ncc(C#N)c(Nc3ccc(F)c(Cl)c3)c2cc1NC(=O)/C=C/CN(C)C [Pelitinib (EKB-569)] | 0.85 | 0.32 | 1.14 | 0.55 | 4.99 | 1.49 | 4.78 | 0.69 | 0.03 | 3.13
25 | CNC(=O)c1ccccc1Nc1nc(Nc2ccc(N3CCOCC3)cc2OC)ncc1Cl | 0.74 | 1.05 | 1.53 | -0.3 | 0.28 | 0.37 | -6.71 | 0.8 | 0.36 | 1.17
26 | CN1CC[C@H](c2c(O)cc(O)c3c(=O)cc(-c4ccccc4Cl)oc23)[C@H](O)C1 [Flavopiridol (Alvocidib)] | 0.72 | 0.39 | 0.16 | 0.35 | 4.54 | 1.94 | 1.37 | 0.03 | -0.2 | 0.8
27 | CC1Oc2cc(cnc2N)-c2c(nn(C)c2C#N)CN(C)C(=O)c2ccc(F)cc21 (stereo not given) | 0.52 | 1.64 | 0.21 | -0.23 | 0.3 | -0.18 | -0.18 | 2.07 | 0.44 | 0.41
28 | CCn1c(=O)c(-c2cc[nH]n2)cc2c(C)nc(N)nc21 | 0.43 | 1.06 | 0.44 | 0.27 | 0.44 | 0.65 | 0.24 | 0.13 | -0.16 | 0.21
29 | CCCCCCCCCCCCc1ccc(S(=O)(=O)Nc2nncs2)cc1 | 0.38 | 0.24 | 0.46 | 0.29 | 0.62 | 1.26 | 0.44 | 0.62 | -0.04 | 1.1
30 | CN1CCC(CNc2ccc3ncc(-c4cccc(OC(F)(F)F)c4)n3n2)CC1 [SGI-1776 free base] | 0.34 | 4.11 | 3.96 | 0.13 | 0.51 | 2.41 | 0.68 | 0.82 | 0.07 | 3.81
31 | C[C@@H]1CN(CC(=O)Nc2ccc3c(c2)Cc2cccc(-c4cc(=O)cc(N5CCOCC5)o4)c2S3)C[C@H](C)O1 | 0.15 | 1.53 | 0.85 | 0.28 | 1.89 | 0.63 | -0.34 | 0.3 | 0.05 | 0.42
32 | Cc1cnc(Nc2ccc(OCCN3CCCC3)cc2)nc1Nc1cccc(S(=O)(=O)NC(C)(C)C)c1 | 1.71 | 0.69 | 0.57 | -0.28 | 1.28 | 2.52 | 5.09 | 0.66 | 0.43 | 2.51
33 | CCNC(=O)C#Cc1ccc2c(C(=Nc3ccc(CN(C)C)cc3)c3ccccc3)c(O)[nH]c2c1 | 1.75 | 1.1 | 0.16 | -0.3 | 5.63 | 0.65 | 3.52 | 1.35 | -0.33 | 2.8
34 | Cn1cc(-c2ccc(F)c(C(F)(F)F)c2)nc1C1CCN(c2ncnc3[nH]ncc23)CC1 | 0.43 | 0.52 | 0.51 | 0.16 | 1.8 | 0.54 | 0.71 | 0.47 | -0.2 | 0.39
35 | N#Cc1c(O)c2c(-c3ccc(-c4ccccc4O)cc3)csc2[nH]c1=O | 0.93 | 1.74 | 0.92 | 1.23 | 0.8 | 1.72 | 0.7 | 0.95 | 0.44 | 0.93
36 | O=C(Nc1ccccc1C(=O)NC1CCCCNC1=O)c1cc2ccccc2s1 (stereo not given) | -0.16 | 1.09 | 0.05 | 0.44 | 0.04 | 0.32 | -0.76 | -0.09 | 0.19 | -0.05
37 | Cc1nc(N)sc1-c1ccnc(Nc2ccc(N3CCOCC3)cc2)n1 | 5.75 | 10.4 | 1.74 | 0.29 | 2.6 | 2.06 | 3.24 | 2.34 | 0.68 | 6.52
38 | CCCCOc1c(C(=O)c2c(F)cc(C)cc2F)c[nH]c2nncc1-2 | 1.01 | 0.64 | 1.09 | 0.41 | 2.54 | 1.36 | 0.07 | 0.94 | 0 | 0.38
39 | CNC(=O)c1cc(Oc2ccc(NC(=O)Nc3ccc(Cl)c(C(F)(F)F)c3)c(F)c2)ccn1 [Regorafenib (BAY 73-4506)] | 2.09 | 0.82 | 0.16 | 0.79 | 2.04 | 0.87 | 0.21 | 0.48 | 0.2 | 0.67
40 | CCOc1cc(C(=O)N2CCC(N3CCN(C)CC3)CC2)ccc1Nc1ncc2c(n1)N(C1CCCC1)c1ccccc1C(=O)N2C | 0.26 | 0.37 | 0.01 | -0.42 | 0 | 0.3 | -0.95 | 0 | -0.1 | -0.46
